Where a chain is given by its changes, count along the chain named. Over roughly 5,800 sequences, “enrichment r” has its median near 0.54; the highest 2% begin near 16. Shown is part of a subset that was picked to be rich in the highest values.
B1: chr3:44491765:44499181:-|three_prime_utr|ENSG00000178917|control|control|control (ssRNA)
RNA: GGGAGUUCUACAGUCCGACGAUCACUAAUCACAGUGGAGACCAUACCUACUUGCUUUUCCUUGGGUCACUAAGGUGGGAGAGUAGGUGCAACUUAGUCUGAUCCUUACUUAGUAGGAAAUUGGGGAUUACAUCUGUCAUUAACCAACAGAGGAUUGAGCAUCA
B2: chr11:59152587:59152688:+|CDS|ENSG00000166801|msi1|FALSE|unique (ssRNA)
RNA: GGGAGUUCUACAGUCCGACGAUCAUUGAAAACUUCAAGAAAAAAAUGAAAGUAAAAAAUGGGGAAACAUUAUUUGAAUUGCAUAGAACAACGUUUGGGAAAGUAACAAAAAAUUCUUCUUCGAUUAAAGUAGUGAAACUUCUUCAACAGAGGAUUGAGCAUCA
B3: chr3:98797769:98798349:-|3pUTR|ENSG00000057019|msi1|total|mutant (ssRNA)
RNA: GGGAGUUCUACAGUCCGACGAUCUUGUUUUUGAUACCUCCUGGCAGCUUCCAUGUCACCACUUGUUCAUACCUGCCCAGAGCCCGUUUCCGACAUGGCAAAACCGAAAUCAUCUGUAAUUUAUCCGCUAACAAUGUAAAACCACAACAGAGGAUUGAGCAUCA
B4: chrX:71101288:71101389:+|CDS|ENSG00000184481|unk|FALSE|unique (ssRNA)
RNA: GGGAGUUCUACAGUCCGACGAUCGGAGGCCCUGCUCACCUCUGAUACGCCACCACCCCCUGCUGACGUCCUCAUGACCCAGGUAGAUCCCAUUCUGUCCCAGGCUCCGACUCUUCUGUUGCUGGGGGGGCUUCCUUCCUCCAGCAACAGAGGAUUGAGCAUCA
B5: ENSG00000070961:be:win_3151|CDS|ENSG00000070961|bound_else_gene|NA|bound_elsewhere_windowed (ssRNA)
RNA: GGGAGUUCUACAGUCCGACGAUCACAUUACUCUGGGGCCAGCUUAUUUCAACAAUUCCAACUAGCCGUUUAAAAUUCCUCAAAGAAGCUGGUCAUGGAACACAAAAGGAAGAAAUACCUGAGGAGGAAUUAGCAGAGGAUGUUCAACAGAGGAUUGAGCAUCA
B6: ENSG00000198589:be:win_9451|3pUTR|ENSG00000198589|bound_else_gene|NA|bound_elsewhere_windowed (ssRNA)
RNA: GGGAGUUCUACAGUCCGACGAUCUUAAACUAUCAUCUCCACCUUCCUUUUGAUUAGCAAUUUGUACUAAGAAACGAAACAAUGUUAUUUGGUGGUGUAUAAUUCUACUUUUCUAGUAGAUUACUGUGUGGAAUUCUGUGAAAACAACAGAGGAUUGAGCAUCA
B7: chr6:73594753:73594854:-|3pUTR|ENSG00000119899|unk|FALSE|unique (ssRNA)
RNA: GGGAGUUCUACAGUCCGACGAUCGGUUCACAUACCUGCCUGCUAGUCGGGCAACAUGAAGUAGGACAGUUCUGUUGAUUUUUUAGGGCCAUACUAAAGGGAAUGAGCUGAAACAGACCUCCUGAUACCUUUGCUUAAUUAAACCAACAGAGGAUUGAGCAUCA
B8: chr16:57253408:57253449:+|3pUTR|ENSG00000102931|msi1_unk|FALSE|overlapping (ssRNA)
RNA: GGGAGUUCUACAGUCCGACGAUCUGUGUGGUAGAUUACUUAUCAGAAAACAUAUAUGUCAUCUCUAGAACGAAGAAAAAGCAUAGUAGUUCAAUUCCCAGUGUGUCCCUUUGAUUUUUUUUUUUUAAUAGUAAAAAUAAGAAUCAACAGAGGAUUGAGCAUCA
B9: chrX:71300841:71300885:+|3pUTR|ENSG00000147140|msi1_unk|total|mutant (ssRNA)
RNA: GGGAGUUCUACAGUCCGACGAUCCCCCAUAUAUUACCCCUUCAUGUCCUAAAGAAGACAUUUUCUCUCCGAGAUUUUCAUUUCCGUGUAUCUUUAAAAAAAAAUCUUGUGUUAACUUGCCUCCAUCUUUUUCUUGGGUGAGGACAACAGAGGAUUGAGCAUCA
B10: chrX:71300841:71300885:+|3pUTR|ENSG00000147140|msi1_unk|FALSE|overlapping (ssRNA)
RNA: B9 RNA with C68U, C69A, C83U, C84A
B11: chr14:51255895:51255996:+|3pUTR|ENSG00000139921|msi1_unk|FALSE|overlapping (ssRNA)
RNA: GGGAGUUCUACAGUCCGACGAUCGUGAAUCCAUUAGAUUUACAGUAUCGUAAUAUACAAGUUUUCUUUAAAGCCCUCUCCUUUAGAAUUUAAAAUAUUGUACCAUUGAAGAGUUUGGAUGUGUAACUUGUGAUGCCUUAGAAACAACAGAGGAUUGAGCAUCA
B12: chr16:57253408:57253449:+|3pUTR|ENSG00000102931|msi1_unk|total|mutant (ssRNA)
RNA: B8 RNA with U31C, A32C, U65C, A66C, U83C, A84C, U86C, A87C, U128C, A129C
B13: chr22:45843749:45843850:+|3pUTR|ENSG00000130638|msi1|FALSE|unique (ssRNA)
RNA: GGGAGUUCUACAGUCCGACGAUCAAAUUGCAAGUGUUUGAAGAUUUAUAAGUACAAAUUUGGGAACAUACAAAUCUUUUAGGUAGUAGAGUUUAACGUGUAUAAGCUAAAAGUGAAAGUAACUGAGUGUUCUCUUGUUUCUUUCAACAGAGGAUUGAGCAUCA
B14: chr2:16549458:16552935:-|three_prime_utr|ENSG00000197872|control|control|control (ssRNA)
RNA: GGGAGUUCUACAGUCCGACGAUCUUGCUACUGGAGUCCUUUAACAACAUCUAUAACGAUAAAAAAUUCCUAAUUGUUUGUGGUAGUAUUUUAAUUCUAGAUGUGUUAUCUCUCUGGGAAGUAUAGUUUAUAGAAACACAAAAUCAACAGAGGAUUGAGCAUCA
B15: ENSG00000139428:stop:overlap|stop_codon|ENSG00000139428|stop_codon|NA|stop_codon (ssRNA)
RNA: GGGAGUUCUACAGUCCGACGAUCUAUUACUAUUCUUAACACUUACCUGUUCCUGGCUACCAUUUCUCCAUGGCGGGCCUGACUAGGUUUGCUCUGGAAUUAGUCACAGAAAAGGGCCAUACAUUUGCCGAAGAGCUUCAGAAACAACAGAGGAUUGAGCAUCA
B16: chr5:111496093:111496242:-|3pUTR|ENSG00000164211|unk|FALSE|unique (ssRNA)
RNA: GGGAGUUCUACAGUCCGACGAUCUUUACAUGUAUAGUUAAAUAUUAAAAUUCAUCUCUUGCAGUUCAAUAAAAGCUAUAGUAUAGAUUUUAUUUUUAAGAAGUUUAUAUAAUUCUUUUGUGAACCAAUAUGUAAAACUAGAAUCAACAGAGGAUUGAGCAUCA

The binders below were run against MSI1 full-length (mouse, UniProt Q61474 1-362) (assay: nsRBNS (natural sequence RNA bind-n-seq); RBNS binding buffer (assumed for nsRBNS): 25 mM Tris pH 7.5, 150 mM KCl, 3 mM MgCl2, 0.01% Triton X-100, 500 ug/ml BSA, 20 U/ml SUPERase-In, 4 C; UNK is unkempt and MSI1 is Musashi-1; names of the RNAs are library labels; protein concentration not given here; high values mean tight binding).
Chain of MSI1 full-length (Q61474 whole entry): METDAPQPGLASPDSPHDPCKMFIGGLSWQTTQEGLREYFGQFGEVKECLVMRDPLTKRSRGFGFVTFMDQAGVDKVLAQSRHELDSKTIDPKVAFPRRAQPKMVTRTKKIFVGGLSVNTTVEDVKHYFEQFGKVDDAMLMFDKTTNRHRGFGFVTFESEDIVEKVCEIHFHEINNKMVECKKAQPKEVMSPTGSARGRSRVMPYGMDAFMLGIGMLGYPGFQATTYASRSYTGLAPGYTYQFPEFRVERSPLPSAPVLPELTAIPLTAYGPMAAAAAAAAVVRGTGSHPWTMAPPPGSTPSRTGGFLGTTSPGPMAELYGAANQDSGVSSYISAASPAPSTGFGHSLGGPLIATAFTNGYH
Binder B1 has a binding signal of 0.646 enrichment R.
B2 gave a binding signal of 0.574 enrichment R.
B3 was tested, and the binding signal was 0.808 enrichment R.
With B4 the binding signal was 0.429 enrichment R.
For B5, the binding signal was 0.641 enrichment R.
Work on B6 yielded a binding signal of 1.55 enrichment R.
Work on B7 yielded a binding signal of 0.746 enrichment R.
For B8, the binding signal was 21 enrichment R.
B9 showed a binding signal of 0.906 enrichment R.
For B10, the binding signal was 16.5 enrichment R.
In the case of B11, the binding signal is reported as 5.27 enrichment R.
In the case of B12, the binding signal is reported as 0.465 enrichment R.
For B13, the binding signal was 7.75 enrichment R.
B14 was tested, and the binding signal was 25 enrichment R.
With B15 the binding signal was 18.8 enrichment R.
B16 showed a binding signal of 2.64 enrichment R.
